Results: PubChem BioAssay (EPA / NIEHS)
Calls of active or inactive are those of the source. Rule for the calls: active = hit-call score of the fitted dose curve at least 0.9, where 1 is the maximum; inactive = score below 0.9.

Experiment: ATG_CRE_CIS: Attagene CIS-FACTORIAL HepG2 Assay for human cAMP Responsive Element (CRE) binding protein 3 (AID 2282926)
Details: HepG2 CRE cis-reporter, Attagene multiplexed mRNA; actives raise or lower the signal
Procedure: ATG_CIS is a cell-based, multiplexed-readout assay that uses HepG2, a human liver cell line, with measurements taken at 24 hours after chemical dosing in a 24-well plate.ATG_CRE_CIS is one of 52 assay component(s) measured or calculated from the ATG_CIS assay. It is designed to make measurements of mRNA induction, a form of inducible reporter, as detected with fluorescence intensity signals by Reverse transcription polymerase chain reaction (RT-PCR) and Capillary electrophoresis technology.Data from the assay component ATG_CRE_CIS was analyzed into 1 assay endpoint. This assay endpoint, ATG_CRE_CIS, was analyzed with bidirectional fitting relative to DMSO as the negative control and baseline of activity. Using a type of inducible reporter, measures of mRNA for gain or loss-of-signal activity can be used to understand the reporter gene at the transcription factor-level as they relate to the gene CREB3. Furthermore, this assay endpoint can be referred to as a primary readout, because this assay has produced multiple assay endpoints where this one serves a reporter gene function. To generalize the intended target to other relatable targets, this assay endpoint is annotated to the dna binding intended target family, where the subfamily is basic leucine zipper.
Human liver HepG2 cells are transiently transfected with multiple reporter transcription units (MRTUs) in 6-well plates using FuGene 6 reagent (Roche; 3 ml FuGene/1 mg DNA). The MRTU constructs are regulated by a cis-regulating element (promoter). […] A major difference between the CIS and TRANS system is that in CIS activities of endogenous TFs are measured, whereas the TRANS assay evaluates changes in activities of exogenous, chimeric NR-Gal4 proteins. […] At the end of 24 hour incubation, total RNA was isolated using TriZol reagent (Invitrogen). The isolated RNA is then reverse-transcribed using oligo(dT) primer and Mo-MLV reverse transcriptase (Invitrogen) with DNAse I (Ambion) treatment for 30 min. The one-tenth of the produced cDNA was amplified by PCR using Taq DNA polymerase (Invitrogen) and two reporter sequence-specific primers. The PCR products were fluorescently labeled by primer extension with 6-arboxyfluorescein (6-FAM) 5'-labeled reporter sequence-specific primer (2 min at 95 C, 20 s at 68 C and 10 min at 72 C) and these products were digested with 5U of HpaI (New England Biolabs) for 2h at 37 C. The fragments were purified using Qiaquick PCR columns (Qiagen), analyzed on an ABI 3130xL genetic analyzer (Applied Biosystems) with peak positions identified by using a set of X-rhodamine (ROX)-labeled MapMarker1000 molecular weight standards (BioVentures). The raw capillary electrophoresis data was processed using Attagraph software (Attagene).

outcome, inactive:
COC(=O)CCSCCC(=O)OC, Brc1ccc(Oc2ccc(Br)cc2)cc1, CC(=O)c1nccs1, CN(C)CCC(c1ccc(Cl)cc1)c1ccccn1 (stereo not given), CC(C)CC(=O)CC(C)CC(C)C (stereo not given), CCC(C)NC(N)=O (stereo not given), COC(=O)c1ccccc1, CC1=C(CC=O)C(C)(C)CCC1, CC(C)(C)NC(=O)[C@@H]1CN(Cc2cccnc2)CCN1C[C@@H](O)C[C@@H](Cc1ccccc1)C(=O)N[C@H]1c2ccccc2C[C@H]1O, C/C=C(\C)C(=O)OCC/C=C\CC, CCC(C)C1N=C(C)C(C)S1 (stereo not given), O=C(O)c1ccccc1C(=O)O, CC/C=C\CC1=C(C)CCC1=O, O=C(OCc1ccccc1)c1ccccc1, O=C(O)/C=C\C(=O)O, CCO[Si](OCC)(OCC)c1ccccc1, NC(N)=Nc1nc(CSCCC(N)=NS(N)(=O)=O)cs1, CCOc1ccc2c(c1)C(C)CC(C)(C)N2 (stereo not given), CC=CC(=O)O, CN1CCCC1, Nc1nnc(-c2ccc([N+](=O)[O-])o2)o1, CC(C)CC(=O)CC(C)C, Cc1ccccc1S(N)(=O)=O, CC1=NN(c2cc(Cl)c(S(=O)(=O)O)cc2Cl)C(=O)C1N=Nc1ccc(S(=O)(=O)O)cc1 (stereo not given), O=C(Oc1ccccc1)c1ccccc1, COC(=O)[C@]1(C)CCC[C@@]2(C)[C@H]1CC=C1C=C(C(C)C)CC[C@@H]12, C=CC(C)(CCC=C(C)C)OC(=O)c1ccccc1 (stereo not given), CCCCCC1CCCC(=O)O1 (stereo not given), CCCc1c(OCCCCc2nn[nH]n2)ccc(C(C)=O)c1O, CCCCCCCCCCC1CO1 (stereo not given), CC1=CCCC(C)(C)C12CCC(C)O2 (stereo not given), CCCCCCCC#N, Clc1ccccn1, [O-][n+]1ccc(Cl)cc1, CCCCCCCCCCCCCC, COc1ccccc1OCC(O)CO (stereo not given), COc1c2occc2cc2ccc(=O)oc12, CCCCn1cc[n+](C)c1, CCC(C)=NO, c1cc(N(CC2CO2)CC2CO2)ccc1Cc1ccc(N(CC2CO2)CC2CO2)cc1 (stereo not given)
